A structure can be active in one record and inactive in another. Calls of active or inactive are those of the source. The calls were made as follows: active = hit-call score of the fitted dose curve at least 0.9, where 1 is the maximum; inactive = score below 0.9.
How the values were obtained:
[1] = read-out: Macrophage colony-stimulating factor (MCSF), CSF1 (gene 1435); assay: BSK_hDFCGF_MCSF: BioMAP Diversity Plus: hDFCGF Assay for Macrophage colony-stimulating factor (MCSF) Biomarker Activity (AID 2283060); conditions: primary human foreskin fibroblasts; actives raise or lower the signal
Summary of the method: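 ELISA read-out of M-CSF in human dermal foreskin fibroblast cultures, 24 h after chemical dosing; gain or loss of signal fitted bidirectionally relative to DMSO baseline.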

[2] = BSK_hDFCGF_SRB: Viability Assessment in the BioMAP Diversity Plus: hDFCGF Assay (AID 2283061); conditions: primary human foreskin fibroblasts;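 also: cells exposed to compound for 24 h before the read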
Summary of the method: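 Primary human foreskin fibroblasts; 24 h post-dose; fixed 10% TCA, stained 0.1% SRB, A560 read; total protein as overt cytotoxicity measure; curves fit bidirectionally vs DMSO control.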

[3] = read-out: TIMP metallopeptidase inhibitor 1 (TIMP1), TIMP1 (gene 7076); assay: BSK_hDFCGF_TIMP1: BioMAP Diversity Plus: hDFCGF Assay for TIMP metallopeptidase inhibitor 1 (TIMP1) Biomarker Activity (AID 2283062); conditions: primary human foreskin fibroblasts; actives raise or lower the signal
Summary of the method: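 ELISA readout of TIMP-1 from human dermal foreskin fibroblast cultures 24 h post-dosing. Curves were fitted in both directions against DMSO baseline, with SRB total-protein staining in parallel cultures as a cytotoxicity check.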

[4] = read-out: Monokine induced gamma interferon (MIG), CXCL9 (gene 4283); assay: BSK_hDFCGF_MIG: BioMAP Diversity Plus: hDFCGF Assay for Monokine induced gamma interferon (MIG) Biomarker Activity (AID 2283063); conditions: primary human foreskin fibroblasts; actives raise or lower the signal
Summary of the method: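 Fibroblasts (human foreskin, primary) dosed, 24 h, MIG by ELISA; fit bidirectional vs DMSO.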

[5] = read-out: Matrix Metallopeptidase 1 (MMP1), MMP1 (gene 4312); assay: BSK_hDFCGF_MMP1: BioMAP Diversity Plus: hDFCGF Assay for Matrix Metallopeptidase 1 (MMP1) Biomarker Activity (AID 2283064); conditions: primary human foreskin fibroblasts; actives raise or lower the signal
Summary of the method: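 MMP1 levels quantified by ELISA 24 h after dosing human dermal fibroblast cultures, with parallel SRB total-protein staining for overt cytotoxicity. Data fitted in both directions against DMSO baseline.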

[6] = read-out: Vascular cell adhesion molecule 1 (VCAM1), VCAM1 (gene 7412); assay: BSK_hDFCGF_VCAM1: BioMAP Diversity Plus: hDFCGF Assay for Vascular cell adhesion molecule 1 (VCAM1) Biomarker Activity (AID 2283065); conditions: primary human foreskin fibroblasts; actives raise or lower the signal;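 as to AC50: VCAM-1 protein level quantified by ELISA after 24 h chemical exposure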
Summary of the method: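 ELISA read-out of VCAM-1 on human skin fibroblasts, 24 h post-dose; gain or loss of signal fitted bidirectionally against DMSO baseline.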

[7] = read-out: Plasminogen activator inhibitor-1 (PAI1), SERPINE1 (gene 5054); assay: BSK_hDFCGF_PAI1: BioMAP Diversity Plus: hDFCGF Assay for Plasminogen activator inhibitor-1 (PAI1) Biomarker Activity (AID 2283066); conditions: primary human foreskin fibroblasts; actives raise or lower the signal
Summary of the method: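 PAI-1 levels in human dermal foreskin fibroblasts were quantified by ELISA 24 h after dosing, with gain or loss analysed against DMSO. Overt cytotoxicity was checked by sulforhodamine B total-protein staining in parallel cultures.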

[8] = read-out: Intercellular Adhesion Molecule 1 (ICAM1), ICAM1 (gene 3383); assay: BSK_KF3CT_ICAM1: BioMAP Diversity Plus: KF3CT Assay for Intercellular Adhesion Molecule 1 (ICAM1) Biomarker Activity (AID 2283067); conditions: primary human keratinocytes with fibroblasts; actives raise or lower the signal
Summary of the method: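 ELISA readout of ICAM-1; KF3CT human skin co-culture (keratinocytes + foreskin fibroblasts), 24 h post-dose; gain/loss fit vs DMSO baseline.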

[9] = BSK_KF3CT_SRB: Viability Assessment in the BioMAP Diversity Plus: KF3CT Assay (AID 2283069); conditions: primary human keratinocytes with fibroblasts;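 also: read 24 h after compound addition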
Summary of the method: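 Cytotoxicity was gauged by SRB staining (0.1% SRB, 10% TCA fixation, 560 nm) of parallel cultures at 24 h. The cells were primary human skin keratinocytes co-cultured with fibroblasts, and activity was fitted in both directions against DMSO.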

[10] = read-out: Interleukin-1 alpha (IL1a), IL1A (gene 3552); assay: BSK_KF3CT_IL1a: BioMAP Diversity Plus: KF3CT Assay for Interleukin-1 alpha (IL1a) Biomarker Activity (AID 2283070); conditions: primary human keratinocytes with fibroblasts; actives raise or lower the signal
Summary of the method: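 IL-1a was detected by ELISA 24 h after chemical treatment of a co-culture of human skin keratinocytes and foreskin fibroblasts. Gain or loss of signal was fitted against the DMSO baseline.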

[11] = read-out: TIMP metallopeptidase inhibitor 2 (TIMP2), TIMP2 (gene 7077); assay: BSK_KF3CT_TIMP2: BioMAP Diversity Plus: KF3CT Assay for TIMP metallopeptidase inhibitor 2 (TIMP2) Biomarker Activity (AID 2283071); conditions: primary human keratinocytes with fibroblasts; actives raise or lower the signal
Summary of the method: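 TIMP-2 measured by ELISA at 24 h in human keratinocyte/fibroblast primary co-cultures exposed to chemicals. Both increases and decreases were fitted against DMSO. Parallel cultures were stained with SRB for total protein as an overt-cytotoxicity check.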

[12] = read-out: C-C motif chemokine 2 (Homo sapiens) (UniProt P13500); assay: BSK_KF3CT_MCP1: BioMAP Diversity Plus: KF3CT Assay for Monocyte Chemoattractant Protein 1 (MCP1/CCL2) Biomarker Activity (AID 2283073); conditions: primary human keratinocytes with fibroblasts; actives raise or lower the signal
Summary of the method: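 KF3CT skin co-culture (keratinocytes/foreskin fibroblasts), 24 h post-dose; MCP-1 by ELISA; gain/loss of signal fit bidirectionally vs DMSO baseline.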

[13] = read-out: Matrix Metallopeptidase 9 (MMP9), MMP9 (gene 4318); assay: BSK_KF3CT_MMP9: BioMAP Diversity Plus: KF3CT Assay for Matrix Metallopeptidase 9 (MMP9) Biomarker Activity (AID 2283074); conditions: primary human keratinocytes with fibroblasts; actives raise or lower the signal;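 as to AC50: MMP9 protein level quantified by ELISA in the co-culture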
Summary of the method: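 MMP-9 quantified by ELISA after 24 h chemical treatment of primary human skin keratinocyte/fibroblast co-cultures; gain or loss fitted against DMSO, with parallel SRB staining (0.1% SRB, 560 nm) for overt cytotoxicity.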

[14] = read-out: urokinase plasminogen activator (uPA), PLAU (gene 5328); assay: BSK_KF3CT_uPA: BioMAP Diversity Plus: KF3CT Assay for urokinase plasminogen activator (uPA) Biomarker Activity (AID 2283075); conditions: primary human keratinocytes with fibroblasts; actives raise or lower the signal
Summary of the method: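 ELISA read-out of uPA 24 h after dosing human skin keratinocytes co-cultured with foreskin fibroblasts. Signal change fitted both ways relative to DMSO; sulforhodamine B on parallel cultures marks overt cytotoxicity.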

CD40, CD40 (gene 958) = assay: BSK_LPS_CD40: BioMAP Diversity Plus: LPS Assay for CD40 Biomarker Activity (AID 2283076); conditions: primary human HUVEC with PBMC; actives raise or lower the signal
Summary of the method: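 ELISA readout of CD40 in HUVEC/PBMC co-culture (BSK_LPS system), 24 h post-dosing; bidirectional curve fit, DMSO baseline; parallel SRB total-protein staining for cytotoxicity.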

[15] = read-out: Interleukin-8 (IL8), CXCL8 (gene 3576); assay: BSK_LPS_IL8: BioMAP Diversity Plus: LPS Assay for Interleukin-8 (IL8) Biomarker Activity (AID 2283078); conditions: primary human HUVEC with PBMC; actives raise or lower the signal
Summary of the method: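 HUVEC + PBMC co-culture, LPS-activated; test chemicals dosed, IL-8 read by ELISA at 24 h. Bidirectional curve fit vs DMSO baseline (gain or loss of signal).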

[16] = read-out: Interferon-gamma inducible Protein 10 (IP10), CXCL10 (gene 3627); assay: BSK_KF3CT_IP10: BioMAP Diversity Plus: KF3CT Assay for Interferon-gamma inducible Protein 10 (IP10) Biomarker Activity (AID 2283068); conditions: primary human keratinocytes with fibroblasts; actives raise or lower the signal
Summary of the method: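 Signal is secreted/surface IP-10 by ELISA in a human primary skin co-culture of keratinocytes and foreskin fibroblasts, taken 24 h post-dosing; DMSO served as negative control.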

[17] = read-out: Transforming growth factor beta 1 (TGFb1), TGFB1 (gene 7040); assay: BSK_KF3CT_TGFb1: BioMAP Diversity Plus: KF3CT Assay for Transforming growth factor beta 1 (TGFb1) Biomarker Activity (AID 2283072); conditions: primary human keratinocytes with fibroblasts; actives raise or lower the signal
Summary of the method: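 ELISA quantifies TGF-b1 at 24 h post-dose in a primary human skin co-culture of keratinocytes and fibroblasts, with gain or loss judged against DMSO. Parallel SRB total-protein staining flags overt cytotoxicity.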

[18] = read-out: E-selectin (Homo sapiens) (UniProt P16581); assay: BSK_LPS_Eselectin: BioMAP Diversity Plus: LPS Assay for Eselectin Biomarker Activity (AID 2283077); conditions: primary human HUVEC with PBMC; actives raise or lower the signal
Summary of the method: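 ELISA readout of E-selectin, 24 h post-dose, HUVEC + PBMC co-culture (LPS system). Gain or loss of signal vs DMSO baseline, bidirectional fit.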

Sequence of E-selectin (Homo sapiens) (P16581 whole entry, looked up): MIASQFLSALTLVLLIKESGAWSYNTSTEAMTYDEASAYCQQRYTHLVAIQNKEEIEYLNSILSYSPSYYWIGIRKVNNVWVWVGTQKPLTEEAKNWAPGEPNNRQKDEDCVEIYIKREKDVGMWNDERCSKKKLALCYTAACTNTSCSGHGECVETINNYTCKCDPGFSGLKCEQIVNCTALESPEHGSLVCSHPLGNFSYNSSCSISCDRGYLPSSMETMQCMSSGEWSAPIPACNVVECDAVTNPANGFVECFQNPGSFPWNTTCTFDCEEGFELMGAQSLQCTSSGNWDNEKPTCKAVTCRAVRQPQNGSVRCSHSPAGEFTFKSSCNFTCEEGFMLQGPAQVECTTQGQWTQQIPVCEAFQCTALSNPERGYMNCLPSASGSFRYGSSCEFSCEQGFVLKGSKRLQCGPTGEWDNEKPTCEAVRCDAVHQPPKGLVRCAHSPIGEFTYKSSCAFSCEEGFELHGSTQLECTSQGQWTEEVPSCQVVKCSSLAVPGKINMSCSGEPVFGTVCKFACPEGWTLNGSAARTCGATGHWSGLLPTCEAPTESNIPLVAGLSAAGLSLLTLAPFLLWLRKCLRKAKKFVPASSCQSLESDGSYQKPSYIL

## O=C(O)C(F)(F)C(F)(F)C(=O)O
[1]
  outcome: inactive
[2]
  outcome: inactive
[3]
  outcome: inactive
[4]
  AC50: 14.1 µM (active)
  outcome: inactive
[5]
  outcome: inactive
[6]
  outcome: inactive
[7]
  outcome: inactive
[8]
  outcome: inactive
[9]
  outcome: inactive
[10]
  outcome: inactive
[11]
  outcome: inactive
[12]
  outcome: inactive
[13]
  outcome: inactive
[14]
  outcome: inactive
CD40, CD40 (gene 958)
  outcome: inactive
[15]
  outcome: inactive

## CC(C)(C)OOC(C)(C)C
[1]
  outcome: inactive
[2]
  outcome: inactive
[3]
  outcome: inactive
[4]
  outcome: inactive
[5]
  outcome: inactive
[6]
  outcome: inactive
[7]
  outcome: inactive
[8]
  outcome: inactive
[16]
  outcome: inactive
[9]
  outcome: inactive
[10]
  outcome: inactive
[11]
  outcome: inactive
[17]
  outcome: inactive
[12]
  outcome: inactive
[13]
  outcome: inactive
[14]
  outcome: inactive
CD40, CD40 (gene 958)
  outcome: inactive
[18]
  outcome: inactive
[15]
  outcome: inactive

## O=C(O)C1C(C(=O)O)C2(Cl)C(Cl)=C(Cl)C1(Cl)C2(Cl)Cl (stereo unspecified)
[1]
  outcome: inactive
[2]
  outcome: inactive
[3]
  outcome: inactive
[4]
  outcome: inactive
[5]
  outcome: inactive
[6]
  outcome: inactive
[8]
  outcome: inactive
[9]
  outcome: inactive
[10]
  outcome: inactive
[11]
  outcome: inactive
[17]
  outcome: inactive
[12]
  outcome: inactive
[13]
  outcome: inactive
[14]
  outcome: inactive
CD40, CD40 (gene 958)
  outcome: inactive
[18]
  outcome: inactive
[15]
  outcome: inactive

## ClC1=C(Cl)C2(Cl)C3C(Cl)C(Cl)CC3C1(Cl)C2(Cl)Cl (stereo unspecified)
[1]
  AC50: 5.82 µM (active)
[2]
  AC50: 7.71 µM (active)
[3]
  AC50: 8.69 µM (active)
[4]
  AC50: 9.26 µM (active)
[5]
  AC50: 10.1 µM (active)
[6]
  AC50: 5.47 µM (active)
[16]
  AC50: 16.1 µM (active)
[9]
  AC50: 28.2 µM (active)
[10]
  AC50: 20 µM (active)
[11]
  AC50: 26.8 µM (active)
[17]
  AC50: 20 µM (active)
[12]
  outcome: inactive
[13]
  AC50: 13.3 µM (active)
[14]
  AC50: 27.9 µM (active)
CD40, CD40 (gene 958)
  AC50: 14.9 µM (active)
[15]
  AC50: 34 µM (active)

## CCOc1ccc(C(C)(C)COCc2cccc(Oc3ccccc3)c2)cc1
[1]
  AC50: 2.26 µM (active)
[2]
  outcome: inactive
[3]
  outcome: inactive
[4]
  outcome: inactive
[5]
  outcome: inactive
[6]
  outcome: inactive
[16]
  outcome: inactive
[9]
  outcome: inactive
[10]
  outcome: inactive
[11]
  outcome: inactive
[17]
  outcome: inactive
[12]
  outcome: inactive
[14]
  outcome: inactive
CD40, CD40 (gene 958)
  outcome: inactive
[18]
  outcome: inactive
[15]
  outcome: inactive

## ClC(Cl)(Cl)c1ccccc1
[1]
  outcome: inactive
[2]
  outcome: inactive
[3]
  outcome: inactive
[4]
  outcome: inactive
[5]
  outcome: inactive
[6]
  outcome: inactive
[7]
  outcome: inactive
[8]
  outcome: inactive
[9]
  outcome: inactive
[10]
  outcome: inactive
[11]
  outcome: inactive
[17]
  outcome: inactive
[12]
  outcome: inactive
[14]
  outcome: inactive
CD40, CD40 (gene 958)
  outcome: inactive
[15]
  outcome: inactive

## O=C(O)C(F)(F)OC(F)(F)C(F)(F)OC(F)(F)F
[1]
  outcome: inactive
[2]
  outcome: inactive
[3]
  outcome: inactive
[4]
  outcome: inactive
[5]
  outcome: inactive
[6]
  outcome: inactive
[7]
  outcome: inactive
[9]
  outcome: inactive
[10]
  AC50: 47.7 µM (active)
  outcome: inactive
[11]
  outcome: inactive
[12]
  outcome: inactive
[14]
  outcome: inactive
CD40, CD40 (gene 958)
  outcome: inactive
[15]
  outcome: inactive
